# RORg inh – inhibitors of mouse ROR gamma transcriptional activity; Potency, µM (highest dose often 53.6 µM), without a hit: at the highest dose activity change, negative = inhibition, actives largely listed as inhibitors; AID 2551; Drosophila S2 Gal4-RORgamma UAS-luciferase reporter, 20 h; 5.4% of 310,000 active; P51450; also: potency is read from the fitted curve at half-maximal effect; nearly all actives have a fitted effect of over 60% in size
#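 ROR gamma transcriptional activity was tracked as Gal4-UAS luciferase output in stably transfected Drosophila Schneider cells, with compound added 1 hr before 700 uM copper sulfate induction and a 20 hr ambient-temperature incubation.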
# GALK inh – blocks human galactokinase activity. P51570. Purified GALK, Kinase-Glo residual ATP luminescence. Potency, µM (series often up to 57.5 µM), for the others: at the highest dose activity change, negative = inhibition, actives largely listed as inhibitors. 0.007% of 270,000 active; also: potency is read from the fitted curve at half-maximal effect
# Target sequence (P51570 whole entry, looked up): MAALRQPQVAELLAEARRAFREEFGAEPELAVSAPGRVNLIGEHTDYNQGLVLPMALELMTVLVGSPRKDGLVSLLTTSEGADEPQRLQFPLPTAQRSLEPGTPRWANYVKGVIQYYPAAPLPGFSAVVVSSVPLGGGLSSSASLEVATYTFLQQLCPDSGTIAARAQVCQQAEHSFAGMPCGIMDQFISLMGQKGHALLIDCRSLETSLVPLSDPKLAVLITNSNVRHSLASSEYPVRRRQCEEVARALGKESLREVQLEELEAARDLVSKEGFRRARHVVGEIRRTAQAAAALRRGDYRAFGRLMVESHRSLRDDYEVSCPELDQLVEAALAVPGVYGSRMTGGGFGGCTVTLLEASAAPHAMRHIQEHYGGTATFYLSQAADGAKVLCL
#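 Kinase-Glo Plus luminescence measured ATP left after a 1 h room-temperature reaction. The reaction used 5 nM GALK, 100 uM galactose and 35 uM ATP at pH 8.0 (20 mM HEPES, 5 mM MgCl2, 60 mM NaCl, 1 mM DTT, 0.01% BSA).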
# TrxR1 substrate – rat thioredoxin reductase 1 substrate activity. Potency, µM (doses to about 114 µM), for inactives: at the top dose activity change, negative = substrate turnover. O89049. purified TrxR1 substrate turnover, NADPH consumption readout. 0.01% of 390,000 active. AID 588456; also: potency is read from the fitted curve at half-maximal effect; nearly all actives have a fitted effect of over 50% in size
#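 Rat TrxR1, dispensed at 90 nM, was prereduced with 400 uM NADPH (final) for 5 min at ~22 deg C, then incubated with compound 15 min before 400 uM selenite. A first-read NADPH fluorescence drop versus no-compound background flagged substrates.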
# TrxR1 inh – rat TrxR1 inhibition; AID 588453; 1% of 390,000 active; Potency, µM (titrated, usually from 114 µM), inactives show at the top dose activity change, negative = inhibition, most hits filed as inhibitors; recombinant rTrxR1, NADPH fluorescence consumption, selenite substrate; also: potency is read from the fitted curve at half-maximal effect; nearly all actives have a fitted effect of over 65% in size
#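 Rat TrxR1 (90 nM in the dispensed reagent) was pre-reduced with 400 uM NADPH for 5 min at room temperature, then incubated with compound for 15 min. After 400 uM selenite was added, NADPH fluorescence (Ex 340/Em 450 nm) was followed for 8 min.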
# VP16 counter – counter-screen for ROR gamma inhibitors: Gal4-VP16 reporter. Drosophila S2 Gal4-VP16 UAS-luciferase, luminescence, 20 h. Potency, µM (series often up to 53.6 µM), for inactives: top-dose activity, negative = inhibition, hits mostly inhibitors. 3.5% of 310,000 active;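 also: Gal4-VP16 expression switched on by copper sulfate through the metallothionein promoter; potency is read from the fitted curve at half-maximal effect; nearly all actives have a fitted effect of over 50% in size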
# FBPA coupling cs – coupling enzyme interference in Giardia aldolase counter-screen; coupling enzyme system counterscreen, AmpLite Red fluorescence; activity change, negative = inhibition, % at 58.2 µM, hits read low; 0.67% of 290,000 active; in the data active = activity change below about -30%
#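 Counterscreen lacking aldolase: glyceraldehyde-3-phosphate coupling-enzyme reagent preincubated 10 min at RT with compound (at 57.5 uM final), then substrate/coupling system with AmpLite Red added; fluorescence read at 525/598 nm after 20 min RT.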
# Active calls of the source: *; ? = inconclusive; . = no result shown; ! = a repeat was not active; [ ] = remark or other dose. Compounds with a hit are over-represented: about 5.9% of the library has one in this group of screens. Unless noted, calls follow the shape of the dose curve; as a rule, active = well fitted curve in the direction sought with a large enough effect; inconclusive = small, poorly fitted or top-dose-only effect, or another doubt; inactive = no such curve, though single readings can be large; an effect the other way counts as inactive or inconclusive. % is scaled to controls: 0 for no effect and ±100 for the full control effect.
SMILES,RORg inh,GALK inh,TrxR1 substrate,TrxR1 inh,VP16 counter,FBPA coupling cs
COc1cc(C(=O)NNC(=O)/C=C/c2ccco2)cc(OC)c1OC,.,.,-5.4%,56.2µM*,.,.
CCOc1ccc(C(=O)CCC(=O)O)cc1,-17.8%,-2.8%,3.3%,7.2%,-7.8%,4.3
CC(C)=CC1C(C(=O)NCCOc2ccccc2)C1(C)C (configuration not stated),18.7%,-1.1%,4.5%,14.4%,2.3%,0.2
O=C(NNC(=S)Nc1ccc(Br)cc1)c1cccnc1,10µM*,0.1%,-4.4%,-10.7%,?,1.6
Cc1ccccc1Nc1c(-c2c[nH]c3ccccc23)nc2cccc(C)n12,.,.,35.5%,10.1%,.,.
CNc1ccccc1C(C)(C)c1cc(-c2cccc(Br)c2)no1,?,-0.1%,1.5%,4.7%,15.8µM*,-4.7
CN(CCc1cnn(C)c1)C(=O)CCc1nnc(CCCc2ccccc2)o1,-7.8%,1.8%,8.8%[57.1 µM],13.9%[57.1 µM],?,1.2
CCC1(c2ccccc2)NC(=O)N(C)C1=O (configuration not stated),13.2%,.,-15.4%,-14.8%,5.4%,1.4
CCOc1ccccc1C(=O)Nc1cc(=O)n(C)c(=O)n1C,-9.7%,.,2.0%,20.7%,0.6%,3.7
COc1ccc(-n2cc(-c3ccccc3)c3c(=O)[nH]cnc32)cc1,-41.2%,1.0%,2.0%[57.1 µM],0.8%[57.1 µM],18.4%,-1.0
CC(=O)Nc1nc2ccccc2n1Cc1ccc(Cl)cc1,1.12µM*,-1.2%,-3.7%,-10.1%,1.58µM*,-1.0
O=C1NCCN1CCNS(=O)(=O)c1ccc(F)cc1,-22.5%,.,6.2%,20.7%,0.0%,3.1
CCOc1ccc(N2C(=O)CS/C2=N/NC(=O)COc2ccc3ccccc3c2)cc1,12.7%,-2.7%,8.6%,19.2%,-9.4%,4.1
Cc1ccc(/C=C/C(=O)NCc2ccc(S(N)(=O)=O)cc2)o1,-2.7%,0.4%,15.6%[57.1 µM],15.8µM*,-21.6%[10 µM],-6.3
COc1ccc(-c2noc(CCCC(=O)O)n2)cc1,0.316µM*,-0.1%,-7.1%,-2.8%,0.355µM*,1.6
CCOc1ccccc1NC(=O)c1c(NC(=O)CNCc2ccco2)sc2c1CCC2,?,3.9%,.,.,5.62µM*,2.8
Cc1cccc(-n2cc(-c3ccccc3)[nH]c2=S)c1,2.51µM*,0.2%,3.6%,-2.8%,7.08µM*,-0.3
O=C(CCN1CCc2ccccc2C(c2ccccc2)C1)c1ccc2c(c1)OCCO2 (configuration not stated),4.47µM*,-1.5%,-12.3%,1.12µM*,3.55µM*,11.4
COc1ccc(C(=O)CSc2nncn2C)cc1,11.7%,-1.9%,9.5%[57.1 µM],11.1%[57.1 µM],22.0%,-2.3
CC(=O)N1CCc2cc(S(=O)(=O)NC3CCCc4ccccc43)ccc21 (configuration not stated),?,-1.2%,-2.0%,9.2%,20µM*,1.7
CCOC(=O)C1(CC2CCCCO2)CCN(Cc2nccn2-c2cccc(C)c2)CC1 (configuration not stated),4.47µM*,-1.3%,-4.5%,-5.8%,12.6µM*,1.1
O=C(c1ccco1)N(Cc1cc2ccccc2[nH]c1=O)CC1CCCO1 (configuration not stated),12.7%,0.6%,5.9%[57.1 µM],-6.9%,-1.0%,0.0
O=C(N=C1SC2CS(=O)(=O)CC2N1c1cccc(F)c1)C1CC1 (configuration not stated),-4.3%,7.0%,4.7%,36.6%,-5.1%,-4.3
Cc1ccc(NC(=S)N(Cc2ccccc2)Cc2cccs2)c(C)c1,7.08µM*,6.7%,-8.5%[57.1 µM],11.2%,?,1.0
COc1ccc(-c2n[nH]c(=S)n2-c2ccc(C)cc2)cc1,0.891µM*,9.1%,2.4%,-13.1%,10µM*,5.0
SMILES,RORg inh,GALK inh,TrxR1 substrate,TrxR1 inh,VP16 counter,FBPA coupling cs
CCN(CC)S(=O)(=O)c1ccc(O)c(NC(=O)c2ccc(N3CCOCC3)c([N+](=O)[O-])c2)c1,?,-0.4%,-2.7%,-2.4%,-10.5%,-2.5
O=c1[nH]c(CN2CCc3ccccc32)nc2scc(-c3cccs3)c12,1.7%,4.6%,-1.1%,-2.1%,-9.9%,-0.8
COc1cccc(Oc2c(C)oc3c(CN4CCCCC4)c(O)ccc3c2=O)c1,9.9%,1.0%,497.7%,44.7µM*,-2.6%,4.1
CCOC(=O)N1CCN(C2CC(=O)N(c3ccc(Cl)c(Cl)c3)C2=O)CC1 (configuration not stated),14.3%,-3.4%,-10.3%,1.6%[57.1 µM],2.2%,-1.7
Cc1ccc(C)c(-c2nc3cc(N)ccc3o2)c1,14.4%,0.3%,10.3%,-12.0%,-6.3%,-0.4
Cn1c(CN2CCCCC2)c(C#N)c2ccccc21,-13.0%,3.7%,6.7%,-10.8%,-0.8%,-0.5
CC(NC(=O)Nc1ccc(O)cc1)(C(F)(F)F)C(F)(F)F,-13.1%,-2.7%,-8.1%,-19.3%,26.0%,-33.1*
COC(=O)c1ccc(C[n+]2ccccc2)cc1,0.1µM*,-1.4%,3.9%[57.1 µM],-1.6%[57.1 µM],11.8%,-1.1
COc1ccc(NC(=S)NCc2ccc(F)cc2)cc1,7.94µM*,0.7%,-2.6%,-9.6%,?,-0.7
Cc1ccc(C)c(OCc2nnc(N)s2)c1,12.6µM*,-1.1%,8.7%[57.1 µM],12.3%,-13.2%,4.4
C=CCN(Cc1cccs1)C(=O)COc1ccc2c(c1)OCO2,.,.,1.4%,6.5%,.,.
N#C/C(=C\c1cc(Cl)cc(Cl)c1O)C(=O)NC1CCCCC1,-4.5%,2.3%,-15.1%,79.4µM*,-10.2%,0.9
CCN(CC)c1ccc(/C=N/NS(=O)(=O)c2cccc([N+](=O)[O-])c2)cc1,-17.3%,-2.2%,-21.8%,?,20.7%,1.2
CC(=Nc1ccccc1N)c1c(C)cc(=O)n(O)c1O,?,.,.,.,?,-30.4*!
O=C(c1ccco1)N1N=C(c2ccc(Cl)cc2)CC1c1ccco1 (configuration not stated),-4.4%,-9.3%,-3.7%,39.8µM*,-0.5%,-0.5
Cn1ccsc1=NC(=O)c1ccc(S(C)(=O)=O)c([N+](=O)[O-])c1,3.8%,5.1%,-13.5%,56.2µM*,-2.5%,.
COc1ccc(/C(C)=N/NC(=O)CNC(=O)Cc2ccccc2)c(OC)c1,-0.8%,6.1%,-1.5%,15.2%,-20.8%,0.2
COc1cc(/C=C/c2ccc3cccc(O)c3n2)ccc1O,3.16µM*,-1.3%,-1.6%[57.1 µM],1.8%[2.29 µM],3.16µM*,-12.2
CC(C)Nc1nc(-c2ccccc2)nc(-n2ccnc2)n1,?,-1.5%,-2.9%,-10.8%,-26.3%,-0.6
COc1cccc(-c2ccnc3c(-c4ccc(F)cc4)c(C)nn23)c1,.,.,-4.6%[11.4 µM],22.0%,.,.
COc1cccc(NC(=S)NC(=O)c2cccnc2)c1,20µM*,-0.2%,10.1%,-31.1%,-93.9%,0.0
Cc1ccc(-n2nc3ccc(NC(=S)NC(=O)/C=C/c4ccco4)cc3n2)cc1,3.16µM*,3.0%,-4.2%,-12.5%,?,5.2
Cc1ccc(S(=O)(=O)N(C)C)cc1NC(=O)CN1CCCC1,8.6%,1.6%,6.0%,17.0%,-2.6%,-2.3

# Screening data from PubChem.
